Laboratory results from article PMC5540273 (PLoS ONE, 2017).

Assays:
Details in all cases: concentration: 1 μM, replicates: in singlicate; n = 1
DDR2 = system: DDR2
DLK = system: T1, DLK
T1 construct: gene MAP3K12

DMPK2 = system: T2, DMPK2
T2 construct: gene CDC42BPG

DMPK = system: DMPK
DRAK1 = system: T3, DRAK1
T3 construct: gene STK17A

DRAK2 = system: T4, DRAK2
T4 construct: gene STK17B

DYRK1A = system: DYRK1A
DYRK1B = system: DYRK1B
DYRK2 = system: DYRK2
EGFR = system: EGFR
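Further: KINOMEscan kinase panel screen.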

Row | SMILES | %Inh (DDR2) [%] | %Inh (DLK) [%] | %Inh (DMPK2) [%] | %Inh (DMPK) [%] | %Inh (DRAK1) [%] | %Inh (DRAK2) [%] | %Inh (DYRK1A) [%] | %Inh (DYRK1B) [%] | %Inh (DYRK2) [%] | %Inh (EGFR) [%]
1 | c1ccc(-c2ccc3c(-c4ccnc(Nc5ccc6c(c5)OCCO6)n4)cnn3n2)cc1 [GW818941] | 26 | 0 | 0 | 20 | 15 | 0 | 8 | 16 | 0 | 14
2 | CSc1nn2c(=O)cc(N3CCOCC3)nc2n1Cc1cccc(Cl)c1Cl [GSK2347225] | 0 | 100 | 16 | 12 | 4 | 0 | 19 | 23 | 8 | 39
3 | COc1ccc(NC(=O)Nc2ccc(C)c(-c3ccc(C(=O)Nc4ccncc4)cc3)c2)cc1 [GSK1398475] | 44 | 0 | 6 | 0 | 5 | 8 | 2 | 0 | 6 | 33
4 | O=C(NCCCN1CCCC1=O)c1cnc(NCc2cc(Cl)ccc2Cl)nc1NC1CCNCC1 | 0 | 0 | 0 | 0 | 0 | 16 | 0 | 0 | 0 | 20
5 | FC(F)(F)c1ccc(-c2nn3ncccc3c2-c2ccnc(Nc3cccc(C(F)(F)F)c3)n2)cc1 [GW828205] | 25 | 7 | 0 | 7 | 0 | 18 | 0 | 41 | 31 | 11
6 | Cl.c1ccc(Cn2ccc3cc(Nc4ncnc5ccccc45)ccc32)cc1 [GW275568] | 16 | 6 | 5 | 0 | 0 | 0 | 4 | 0 | 9 | 100
7 | Nc1nccc2scc(-c3ccc4c(c3)CCN4C(=O)Cc3cc(F)ccc3F)c12 [GSK2587663] | 1 | 21 | 13 | 0 | 3 | 5 | 0 | 12 | 5 | 21
8 | CC(C)N1CCC(n2cnc(-c3ccc(F)cc3)c2-c2ccnc(N)n2)CC1 [SB-223132] | 38 | 0 | 11 | 0 | 7 | 7 | 0 | 5 | 0 | 10
9 | O=c1cc(N2CCOCC2)nc2n(Cc3cccc(Cl)c3)ccn12 [GSK2296823] | 0 | 0 | 0 | 0 | 0 | 0 | 28 | 0 | 9 | 20
10 | Clc1cc(Nc2ncnc3cc[nH]c23)ccc1OCc1ccccn1 | 0 | 40 | 0 | 9 | 48 | 20 | 0 | 17 | 17 | 99.9
11 | Fc1cccc(COc2ccc(Nc3ncnc4cc[nH]c34)cc2Cl)c1 | 0 | 0 | 16 | 1 | 55 | 6 | 8 | 25 | 22 | 100
12 | Cn1cc(-c2ccc3c(c2)CCN3C(=O)Cc2cccc(C(F)(F)F)c2)c2c(N)ncnc21 [GSK2606414] | 74 | 23 | 0 | 30 | 3 | 0 | 16 | 0 | 27 | 20
13 | COc1ccc(NC(=O)c2ccc(-c3cc(-c4nnc(C)o4)ccc3C)cc2)cc1 [GW595885] | 9 | 18 | 0 | 0 | 0 | 0 | 20 | 0 | 4 | 14
14 | CC(=O)Nc1n[nH]c2ncc(-c3ccccc3)cc12 [SB-548492] | 11 | 0 | 0 | 0 | 20 | 0 | 32 | 0 | 24 | 3
15 | O=C(Nc1ccccc1F)NC1CCN(c2ccnc(Nc3ccc(F)cc3)n2)C1 (stereo not drawn) [GSK1379722] | 11 | 23 | 1 | 0 | 0 | 0 | 19 | 22 | 0 | 0
16 | COc1cc2ncnc(Nc3ccc(OCc4ccccc4Br)c(Cl)c3)c2cc1OC.Cl [GI261590] | 18 | 3 | 7 | 0 | 9 | 0 | 10 | 0 | 0 | 99.9
17 | Clc1ccc(-c2cc(-c3c[nH]nc3-c3ccccn3)ccn2)cc1 [GW681251] | 7 | 92.9 | 0 | 0 | 0 | 0 | 11 | 0 | 0 | 24

Row | SMILES | %Inh (DDR2) [%] | %Inh (DLK) [%] | %Inh (DMPK2) [%] | %Inh (DMPK) [%] | %Inh (DRAK1) [%] | %Inh (DRAK2) [%] | %Inh (DYRK1A) [%] | %Inh (DYRK1B) [%] | %Inh (DYRK2) [%] | %Inh (EGFR) [%]
18 | Nc1nc(-c2ccc3c(N)n[nH]c3c2)cc(N2CCCCC2)n1 [GSK2228768] | 0 | 0 | 0 | 0 | 93.1 | 11 | 18 | 0 | 58 | 3
19 | Cc1cc(N2CCC(NS(=O)(=O)c3ccc(F)cc3)CC2)nc(Nc2cccc(C#N)c2)n1.O=C(O)C(F)(F)F [GSK1653537] | 7 | 47 | 0 | 0 | 3 | 0 | 32 | 97.7 | 5 | 50
20 | Fc1cccc(COc2ccc(Nc3ncnc4nn5ccccc5c34)cc2Cl)c1 [GW689066] | 37 | 52 | 0 | 0 | 87 | 0 | 8 | 0 | 0 | –
21 | COC(=O)c1cccc(NC(=O)NCCNc2ccnc(Nc3ccc(F)cc3)n2)c1 [GSK1379883] | 17 | 31 | 8 | 0 | 0 | 0 | 0 | 14 | 5 | 3
22 | Cl.Cn1ccc(-c2cccc(Nc3ccnc4cc(-c5nccs5)ccc34)c2)n1 [GW525701] | 33 | 37 | 0 | 0 | 8 | 10 | 12 | 16 | 0 | 11
23 | CCn1c(-c2ccncc2)nc2cnccc21 [SB-735216] | 7 | 0 | 0 | 0 | 0 | 2 | 4 | 2 | 17 | 0
24 | Cn1ccc2ncnc(Oc3ccc(NC(=O)Nc4cccnc4)c(Cl)c3)c21 | 90.7 | 0 | 0 | 0 | 8 | 2 | 0 | 33 | 14 | 20
25 | Nc1nc(-c2ccc3c(N)n[nH]c3c2)cc(N2CCC[C@@H](C(=O)Nc3ccccc3)C2)n1.O=C(O)C(F)(F)F.O=C(O)C(F)(F)F [GSK2288359] | 7 | 0 | 15 | 0 | 55 | 0 | 0 | 14 | 32 | 24
26 | Oc1ccc2ncnc(Nc3ccc(OCc4ccccc4)cc3)c2c1 [GI262866] | 7 | 11 | 0 | 0 | 0 | 0 | 16 | 0 | 18 | 100
27 | Clc1cccc(-c2nc(Nc3ccncc3)c3ccccc3n2)c1 [GW873004] | 32 | 0 | 84 | 4 | 0 | 10 | 12 | 57 | 7 | 10
28 | Cl.c1ccc(Cn2ncc3cc(Nc4ncnc5ccccc45)ccc32)cc1 [GW273749] | 0 | 12 | 61 | 0 | 79 | 0 | 16 | 8 | 16 | 100
29 | Fc1cccc(COc2ccc(Nc3ncnc4sc(-c5ccc[nH]5)cc34)cc2Cl)c1 [GW707818] | 21 | 40 | 0 | 0 | 3 | 0 | 0 | 38 | 8 | 100
30 | Cl.O=S(=O)(c1cccc(F)c1)c1ccc(Nc2ncnc3cc(Br)sc23)cc1Cl [GSK306886] | 0 | 0 | 15 | 0 | 9 | 0 | 7 | 0 | 14 | 99.2
31 | Cn1ccc2ncnc(Nc3ccc(Oc4cccc(Cl)c4)c(Cl)c3)c21 | 4 | 0 | 5 | 0 | 4 | 1 | 22 | 55 | 33 | 100
32 | COc1cc2c(Nc3cccc(NC(=O)c4ccccc4)c3)ncnc2cc1OCCCN1CCOCC1 [GSK223810] | 16 | 13 | 0 | 0 | 11 | 0 | 0 | 15 | 33 | 87
33 | CCCc1ccc(S(=O)(=O)NC2CCN(c3ccnc(Nc4ccc(OC)cc4)n3)C2)cc1 (stereo not drawn) [GSK1379737] | 34 | 28 | 94.7 | 0 | 0 | 0 | 19 | 8 | 0 | 32
34 | Fc1ccc(Nc2nccc(-c3c(-c4ccc(Cl)cc4)nn4ncccc34)n2)cc1F [GW829058] | 18 | 20 | 0 | 21 | 5 | 0 | 0 | 11 | 40 | 24
